Compounds with a hit are over-represented: about 2.3% of the library has one in this group of screens.
KDM4E inh: JMJD2E (human) inhibition; Potency, µM (top dose mostly 57.1 µM), without a hit: top-dose activity change, negative = inhibition, hits mostly inhibitors; 230,000 tested, 1.6% active; B2RXH2; JMJD2E catalytic domain, FDH-coupled NADH fluorescence (FDH is formaldehyde dehydrogenase);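 note: potency is the fitted concentration of half-maximal effect; 0% = wells with enzyme and -100% = buffer wells without enzyme; nearly all actives have a fitted effect of over 50% in size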
GoLoco inh red: RGS12 GoLoco-Gai1 interaction inhibition; 230,000 tested, 0.44% active; Potency, µM (series often up to 61.6 µM), inactives show top-dose activity, negative = inhibition, actives largely listed as inhibitors; Gai1:RGS12 GoLoco peptide FP, rhodamine, 10 min; AID 880; active = well fitted inhibition curve with a large enough effect, not every such curve was filed as active; inactive = no such curve, though single readings can be large or run the other way; note: potency is the fitted concentration of half-maximal effect; % is set by controls: 0 for no effect and ±100 for the full control effect; nearly all actives have a fitted effect of over 30% in size
VDR inh: vitamin D3 receptor (human) inhibition; P11473; VDR-SRC2-3 peptide fluorescence polarization, 2 h; Potency, µM, inactives show max response, negative = inhibition, most hits filed as inhibitors; 400,000 tested, 0.93% active; note: potency is the fitted concentration of half-maximal effect; % is set by controls: 0 for no effect and ±100 for the full control effect
Target sequence (P11473 whole entry, looked up): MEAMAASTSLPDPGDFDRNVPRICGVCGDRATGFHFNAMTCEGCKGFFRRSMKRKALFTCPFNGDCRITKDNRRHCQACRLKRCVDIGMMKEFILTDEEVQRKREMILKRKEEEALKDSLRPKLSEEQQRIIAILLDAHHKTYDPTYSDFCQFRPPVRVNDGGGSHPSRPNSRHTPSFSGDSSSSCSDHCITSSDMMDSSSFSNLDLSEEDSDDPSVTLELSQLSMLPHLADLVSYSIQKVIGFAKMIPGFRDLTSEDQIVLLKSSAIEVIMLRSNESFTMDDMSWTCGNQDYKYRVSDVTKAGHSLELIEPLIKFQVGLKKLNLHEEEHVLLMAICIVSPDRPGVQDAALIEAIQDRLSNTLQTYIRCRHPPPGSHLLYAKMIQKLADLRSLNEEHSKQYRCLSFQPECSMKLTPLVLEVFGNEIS
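Compounds are added to VDR with labelled SRC2-3 coactivator peptide and held 2 h at room temperature. Inhibition of the VDR–peptide interaction is then read as a change in fluorescence polarization.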
HttQ103 aggreg: mutant huntingtin aggregation inhibition. PC12 HttQ103-GFP aggregates, Acumen cytometry, 40 h. Potency, µM (highest dose often 46.1 µM), inactives show at the highest dose activity change, negative = inhibition, hits mostly inhibitors. 220,000 tested, 1.1% active. AID 1688; note: potency is the fitted concentration of half-maximal effect; % is set by controls: 0 for no effect and ±100 for the full control effect; nearly all actives have a fitted effect of over 60% in size
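PC12 cells stably carrying ecdysone-inducible HTT exon 1 Q103–GFP were induced with tebufenozide (100 nM final) and treated with library compounds in titration. GFP aggregates in lysates were counted by laser scanning cytometry.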
Coupling enz: inhibits coupling enzyme system, counter-screen for aldolase hits; coupling enzyme system counterscreen, AmpLite Red fluorescence; activity change, negative = inhibition, % at 58.2 µM, hits read low; 290,000 tested, 0.67% active; AID 2472; in the data active = activity change below about -30%; note: % is set by controls: 0 for no effect and ±100 for the full control effect
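Counterscreen of the coupled detection system alone, without aldolase: glyceraldehyde-3-phosphate coupling enzymes plus AmpLite Red readout. Compounds at 57.5 uM final, 10 min RT preincubation, 20 min RT reaction, fluorescence 525/598 nm.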
HTT cytoprotect: Huntington cell model cytoprotection by ATP luminescence. PC12 HTT-Q103 induced, cytoprotection, ATP luminescence, 40 h. 230,000 tested, 0.14% active. Potency, µM (highest dose often 56.4 µM), for inactives: cytoprotection (ATP increase), actives largely listed as activators. AID 1471; note: potency is the fitted concentration of half-maximal effect; % of control where 0% means no effect; nearly all actives have a fitted effect of over 45% in size
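ATP quantification (ATPlite) reports survival of PC12 cells in which tebufenozide, 100 nM final, switches on Htt exon 1 with 103 glutamines linked to GFP; compounds are titrated.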
Active calls of the source: *; [ ] = dose if it differs, or a comment. Unless noted, calls come from the whole dose curve; as a rule, active = well fitted curve in the direction sought with a large enough effect; inconclusive = small, poorly fitted or top-dose-only effect, or another doubt; inactive = no such curve, though single readings can be large; an effect the other way counts as inactive or inconclusive.

Screening O=C1Cc2ccccc2C(=O)N1Cc1ccccc1 returned KDM4E inh 9%, GoLoco inh red 26%, VDR inh -2%, HttQ103 aggreg -4%, Coupling enz -43* and HTT cytoprotect -21%.
Screening Cc1oc(-c2ccccc2Cl)nc1CN1CCCC1c1ccc(F)cc1 (centres undefined) returned KDM4E inh inconclusive, GoLoco inh red 28%, VDR inh 14%, HttQ103 aggreg 13%[9.22 µM], Coupling enz -1 and HTT cytoprotect 5%[10 µM].
`CC(C)(C)OC(=O)N1CCC(N2CCN(Cc3ccccc3)C(=O)C2=O)CC1` gave VDR inh 13%.
Screening Cc1snc(SCC(=O)c2ccc([N+](=O)[O-])cc2)c1C#N returned KDM4E inh 4.5µM*, GoLoco inh red 14µM*, VDR inh inconclusive, HttQ103 aggreg -6%, Coupling enz -2 and HTT cytoprotect inconclusive.
Screening O=C(CCn1cnc2ccccc21)N/N=C/c1ccccc1O returned KDM4E inh inconclusive, GoLoco inh red 1%, VDR inh -8%, HttQ103 aggreg 10µM*, Coupling enz 2 and HTT cytoprotect -30%[10 µM].
`C=Cc1ccc(N=Cc2c(O)ccc3ccccc23)cc1` gave VDR inh -1% and Coupling enz -30*.
O=C1C=C(c2ccc3ncccc3c2)C[C@@H](c2ccc3c(c2)OCO3)C1 was read as VDR inh -5%.
Screening Cc1cc2cc(CNS(=O)(=O)N(C)C)ccc2[nH]1 returned KDM4E inh inconclusive, GoLoco inh red 0%, VDR inh -11%, HttQ103 aggreg 12%, Coupling enz -36* and HTT cytoprotect 0%[10 µM].
Screening CC(=O)c1ccc2c3c(cccc13)CC2 returned KDM4E inh inconclusive, GoLoco inh red -3%, VDR inh -14%, HttQ103 aggreg -19%, Coupling enz 1 and HTT cytoprotect 5%[10 µM].
O=C(CSc1nnnn1-c1cccc2ccccc12)Nc1ccc(N2CCOCC2)c(Cl)c1 was read as KDM4E inh 1%, GoLoco inh red -5%, VDR inh 4%, HttQ103 aggreg inconclusive, Coupling enz 0 and HTT cytoprotect -2%.
Screening O=C(/C=C/c1ccccc1Cl)NNC(=O)c1ccncc1 returned VDR inh 9%.
For N#CC(C#N)=Cc1cc2ccccc2nc1N1CCCCC1 the results were KDM4E inh -8%, GoLoco inh red -3%, VDR inh 71µM*, HttQ103 aggreg -13% and Coupling enz -23.
Screening CCOc1ccc(NC(=O)CN(C)C(=O)c2ccc(OCC(=O)N3CCOCC3)c(OC)c2)cc1OCC returned VDR inh -5%.
For Cc1cc(N=Cc2c(O)ccc3ccccc23)no1 the results were KDM4E inh -20%, VDR inh 2%, HttQ103 aggreg 18%, Coupling enz -43* and HTT cytoprotect 26%.
Cc1ccc(CCNC(=O)c2ccc3c(c2)N(Cc2cccc(Cl)c2)C(=O)c2ccccc2S3(=O)=O)cc1 was read as VDR inh 4%.
For c1ccc(-c2nnc(-c3ccccc3)nn2)cc1 the results were KDM4E inh 8%, GoLoco inh red 10%, VDR inh 18%, HttQ103 aggreg 21%[9.22 µM], Coupling enz 0 and HTT cytoprotect -15%[10 µM].
For Cc1ccccc1C(=O)Nc1ccc(-c2nc3ccc(C(=O)c4ccccc4)cc3[nH]2)cc1 the results were KDM4E inh inconclusive, GoLoco inh red 5%, VDR inh 14%, HttQ103 aggreg 11µM*, Coupling enz -1 and HTT cytoprotect -68%.
Cc1ccc(-c2c[n+]3c(n2-c2ccccc2)CCC3)cc1 was read as KDM4E inh -7%, GoLoco inh red 6%, VDR inh -24%, HttQ103 aggreg -3%[9.22 µM], Coupling enz 2 and HTT cytoprotect -22%[10 µM].
CC1(C)Cc2c(c(N3CCOCC3)nc3snc(N)c23)CO1 was read as KDM4E inh inconclusive, GoLoco inh red -6%, VDR inh inconclusive, HttQ103 aggreg 25µM*, Coupling enz -2 and HTT cytoprotect -10%.

Bioassay records: PubChem BioAssay, National Center for Advancing Translational Sciences (NCATS)
